ELG1 genotoxic – inducers of genotoxicity in HEK293T ELG1-luciferase cells; HEK293T ELG1-luciferase reporter, luminescence, 16 h; Potency, µM (highest dose often 46 µM), inactives show at the highest dose activity change, positive = activation, hits mostly activators; hit rate 1.3% among 330,000; AID 504466; also: % of control where 0% means no effect; nearly all actives have a fitted effect of over 60% in size
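Step 1: seed 2,000 HEK293T ELG1-luciferase cells per well. Step 2: add compound or DMSO, incubate 16 hr at 37 °C. Step 3: ONE-Glo, 30 min at room temperature, read luminescence.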
FLuc counter – inhibits or activates purified firefly luciferase, miR-21 counter-screen; P08659; AID 588342; hit rate 6.9% among 360,000; purified FLuc, Km substrates, luminescence inhibition; Potency, µM (highest dose often 57.5 µM), without a hit: at the highest dose activity change, negative = inhibition, usual class: inhibitors;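 also: plate controls were vehicle for no effect and reference inhibitor for full effect; nearly all actives have a fitted effect of over 55% in size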
Target sequence (P08659 whole entry, looked up): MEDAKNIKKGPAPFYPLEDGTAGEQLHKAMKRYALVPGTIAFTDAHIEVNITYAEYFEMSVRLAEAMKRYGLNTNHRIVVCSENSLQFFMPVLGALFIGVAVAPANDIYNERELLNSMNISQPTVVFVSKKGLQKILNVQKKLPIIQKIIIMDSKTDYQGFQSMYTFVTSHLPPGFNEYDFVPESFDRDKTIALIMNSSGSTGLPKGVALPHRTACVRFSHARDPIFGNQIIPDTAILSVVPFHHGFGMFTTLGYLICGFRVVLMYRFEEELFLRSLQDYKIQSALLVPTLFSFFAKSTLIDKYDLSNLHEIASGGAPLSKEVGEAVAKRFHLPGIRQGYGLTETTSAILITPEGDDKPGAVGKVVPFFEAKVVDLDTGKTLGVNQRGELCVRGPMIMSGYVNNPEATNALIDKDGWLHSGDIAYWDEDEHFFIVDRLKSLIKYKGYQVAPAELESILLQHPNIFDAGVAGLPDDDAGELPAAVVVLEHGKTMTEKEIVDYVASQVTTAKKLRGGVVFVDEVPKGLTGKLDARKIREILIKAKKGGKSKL
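Purified P. pyralis luciferase (10nM final) with 10uM D-luciferin and 10uM ATP (Km levels) in 50mM Tris acetate pH 7.5, 10mM Mg acetate, 0.01% Tween-20, 0.05% BSA; qHTS 6-point titration, ~60 µM downward; luminescence read.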
NPC1 prom act – activates the NPC1 promoter; Huh7 NPC1 promoter luciferase reporter, 24 h; hit rate 2.4% among 320,000; Potency, µM (doses to about 9.22 µM), for inactives: at the highest dose activation, most hits filed as activators; also: % of control where 0% means no effect; nearly all actives have a fitted effect of over 60% in size
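In 1536-well qHTS, Huh7 cells harboring an NPC1 promoter–luciferase construct received compound for 24 h; activation was quantified by luminescence following luciferase reagent addition.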
SMN2 splice up – increases expression of the SMN2 splice variant; HEK293 SMN2-luciferase splicing reporter, luminescence, 30-36 h; Potency, µM (titrated, usually from 46.1 µM), inactives show at the highest dose activity change, positive = activation, usual class: activators; hit rate 2.8% among 210,000; AID 1458; also: % of control where 0% means no effect; nearly all actives have a fitted effect of over 55% in size
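HEK293 cells carry an SMN2 […]–luciferase reporter in which exon 7 inclusion puts luciferase in frame. Cells were plated 10-12 h before compound addition, then incubated 30-36 h at 37C. ONE-Glo luminescence was read; sodium butyrate at 4.5 mM final served as control.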
ELG1 DNA repair – blocks ELG1-dependent DNA repair in HEK293T cells; AID 504467; Potency, µM (highest dose often 46.1 µM), inactives show at the top dose activity change, negative = inhibition, most hits filed as inhibitors; HEK293T ELG1-luciferase reporter, luminescence, 16 h; DNA damage induced by 5-fluorouridine; hit rate 2.3% among 330,000; also: % is scaled to controls: 0 for no effect and ±100 for the full control effect; nearly all actives have a fitted effect of over 55% in size
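DMSO vehicle served as the neutral condition. Each well held 2,000 cells given 5-fluorouridine plus compound; after 16 hr at 37 °C/5% CO2, ONE-Glo was added and luciferase measured 30 min later.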
Rab9 prom act – Rab9 promoter activation; Huh7 Rab9 promoter-luciferase reporter, luminescence, 24 h; Potency, µM (top dose mostly 9.22 µM), for inactives: at the highest dose activation, negative = inhibition, hits mostly activators; hit rate 2.8% among 320,000; AID 485297; also: % of control where 0% means no effect; nearly all actives have a fitted effect of over 60% in size
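Quantitative HTS format; Huh7 Rab9-luciferase reporter cells (1500/well) receive compound 2 h post-plating, incubate 24 h at 37 °C, then get luciferase reagent for 10 min before luminescence reading.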
* = called active by the depositor; ? = inconclusive; / = not tested or not shown; ! = not confirmed by another sample; [ ] = remark or other dose. A selection: hits, their analogues and other compounds. The true share with any hit is near 9.2%. Calls follow the shape of the dose curve; as a rule, active = well fitted curve in the direction sought with a large enough effect; inconclusive = small, poorly fitted or top-dose-only effect, or another doubt; inactive = no such curve, though single readings can be large; an effect the other way counts as inactive or inconclusive. Potency is read from the fitted curve at half-maximal effect.

SMILES	ELG1 genotoxic	FLuc counter	NPC1 prom act	SMN2 splice up	ELG1 DNA repair	Rab9 prom act
COc1cccc(NC(=O)CN2C(=O)COc3ccc(S(=O)(=O)N4CCOCC4)cc32)c1	0%	3%	0%	/	1%	4%
COc1cc2cc(/C=C/C(=O)c3ccco3)c(Cl)nc2cc1OC	7%	-5%	-3%	?	9%	-6%
COc1ccc(Cc2nc(C(=O)Nc3ccc(OC)cc3)cs2)cc1	?	24µM*	0%	-29%	?	-7%
Cc1ccc(NC(CC(=O)c2ccccc2)C(=O)O)cc1Cl (stereo not drawn)	?	2.1µM*	10%	/	?	?
NNC(=O)c1cc(-c2ccc(N)cc2)nc2ccc(Br)cc12	2%	?	4%	/	?	1%
O=C(NNc1nc2c(F)cccc2s1)c1cc(=O)c2ccccc2o1	?	5.4µM*	?	/	?	?
c1ccc(COc2ccc(OCCCN3CCCC3)cc2)cc1	?	3.4µM*	1µM*	6.3µM*	?	0.63µM*
CCOc1ccc(/C=N/Nc2cc(C)nc(N3CCOCC3)n2)cc1	3%	1.3µM*	23%	/	?	19%
Cc1ccc(OCc2nc(-c3ccccn3)no2)cc1	3.7µM*	4.8µM*	1.1µM*	8.9µM*	?	1.4µM*
COc1ccc2c(=O)c(-c3ccc(C)cc3)c(-c3ccccc3)oc2c1	1%	/	/	/	?	/
COCC(=O)Nc1ccccc1C(=O)Nc1ccc(OC)cc1	?	1%	?	?	?	2.8µM*
CN(C)CCNC(=O)c1ccccc1-c1cc2ccccc2c(=O)o1	0%	-1%	-1%	/	1%	1%
O=C(CCCOc1ccccc1)N1CCN(c2ccc(F)cc2)CC1	?	27µM*	25%	-4%	?	27%
CCN(CC)c1ccc2cc(-c3nc(-c4cc(OC)c(OC)c(OC)c4)no3)c(=O)oc2c1	/	-6%	/	/	/	/
COc1ccc(/C=C/C(=O)c2ccoc2)cc1	6%	4.3µM*	20%	-15%	?	23%
Oc1ccc(-c2csc(-c3ccccc3)n2)cc1O	?	15µM*	18%	?	?	-1%
CCn1c(C)nc2cc(C(=O)N=Nc3c(O)[nH]c4ccccc34)ccc21	?	6µM*	?	56%	?	?
O=C(CSc1ccc(-c2cccnc2)nn1)Nc1ccc(F)c(F)c1	-19%	-3%	-4%	/	13µM*	-1%
Cc1[nH]nc(Nc2ccccc2)c1[N+](=O)[O-]	4%	?	18%	-8%	?	13%
Cc1ccc(NC(=S)NCCC2=CCCCC2)cc1	17%	?	?	20µM*	?	3.5µM*
CN1CCCN(C(=O)c2cc(-c3cccc4ccccc34)nc3ccccc23)CC1	-8%	-19%	-4%	/	-22%	-5%
CC(=O)NCCc1nc2cc(NC(=O)c3cccc([N+](=O)[O-])c3)ccc2n1C	?	?	2.8µM*	/	?	2.8µM*
O=C(NCc1cccs1)c1csc2c1CCCCC2	2%	-19%	11%	-8%	18%	7%
OCC[C@H]1C[C@H](O)[C@@H](O)[C@]2(CCCc3ccccc3O2)O1	3%	2%	-2%	/	0%	-1%
Cc1ccc(-c2nc3cc(NC(=O)c4cc(Br)ccc4Cl)ccc3o2)cc1	/	-19%	/	18%	/	/
SMILES	ELG1 genotoxic	FLuc counter	NPC1 prom act	SMN2 splice up	ELG1 DNA repair	Rab9 prom act
COc1ccc(C(=O)Nc2nc(N)n(-c3ccccc3)n2)cc1	15%	17µM*	4%	2%	?	4%
COc1cccc(NC(=O)Nc2cccc(C)n2)c1	11%	5.4µM*	2.2µM*	/	?	?
CC(=O)NCCc1nc2ccccc2n1CCCCOc1ccc(Cl)cc1	/	4%	/	-44%	/	/
Cc1ccccc1NC(=O)NNC(=O)c1ccc2ccccc2c1	7%	-1%	-1%	/	15%	-3%
COc1ccc(Nc2nc(-c3ccccc3)nc3ccccc23)cc1S(=O)(=O)N1CCOCC1	-14%	-3%	0%	/	8.2µM*	-9%
Cc1ccc(-n2ncc3c(N4CCCCC4)ncnc32)cc1Cl	/	0.13µM*	/	/	/	/
O=C(Nc1scc(-c2ccccc2)c1C(=O)O)c1ccccc1Cl	1%	?	-3%	/	0%	1%
Cc1ccc(S(=O)(=O)N(C)c2ccc(C(=O)N3CCN(Cc4ccc5c(c4)OCO5)CC3)cc2)cc1	-6%	4%	-13%	-69%	6.5µM*	-30%
O=C(N/N=C/C=N/NC(=O)c1ccco1)c1ccco1	-12%	-15%	0%	/	-12%	1%
COCCNC(=O)Cn1c(=O)n(-c2ccc(C)c(C)c2)c(=O)c2c3c(sc21)CCCCC3	/	-9%	/	0%	/	/
CCN(CC)S(=O)(=O)c1ccc2oc(C(=O)Nc3cc(C)ccc3OC)c(C)c2c1	/	-1%	/	/	/	/
CCOC(=O)C1(Cc2ccccc2)CCCN(Cc2cnn(CC)c2)C1 (stereo not drawn)	-1%	-1%	-6%	/	1%	-9%
Cc1noc(C)c1C(=O)Nc1nc2ccc(F)cc2s1	?	4.3µM*	1.6µM*	/	?	3.2µM*
O=C(Nc1ccc2nn(-c3ccc(F)cc3)nc2c1)c1cccc2c(Cl)cccc12	/	-3%	/	11%	/	/
CCN(c1ccccc1)c1nnc(NC(=O)Nc2cccc(Br)c2)s1	/	4%	/	/	/	/
CC(=O)Nc1ccc(NC(=O)CN(c2ccc([N+](=O)[O-])cc2)S(=O)(=O)c2ccccc2)cc1	3%	-14%	-5%	/	4%	10%
Cc1onc(-c2ccccc2)c1C(=O)NC(=S)NNC(=O)c1cc(-c2ccc(F)cc2)n[nH]1	-9%	15µM*	1%	/	?	-2%
CCOC(=O)C1CCCN(CCC(=O)Nc2cccc(C)c2)C1 (stereo not drawn)	?	15µM*!	3.5µM*	6%	?	3.2µM*
O=C(CSc1nccn1-c1ccccc1)Nc1nc2ccccc2s1	/	24µM*	/	/	/	/
O=C(CSc1nc2ccccc2c(=O)n1NC(=O)Cc1ccccc1)NCc1ccccc1	-6%	2%	2%	-18%	-8%	0%
Cn1c(=O)c2c(nc(Cl)n2CCOc2ccccc2)n(C)c1=O	-12%	0%	-5%	/	9.2µM*	-11%

Screening results (PubChem)
